Drawing on PubChem BioAssay (Tox21), this text covers Potency for 29 compounds.

SMILES strings stand for the structures. Inconclusive results are not listed. Where a call stands in place of a potency, no number is given. Activity calls are given as the source filed them. Calls come from the whole dose curve; as a rule, active = well fitted inhibition curve with a large enough effect in the repeat runs; inconclusive = weak or mixed curves; inactive = no such curve, though single readings can be large or run the other way.
Potency is the fitted concentration of half-maximal effect.

This assay deals with Aromatase (Homo sapiens) (UniProt P11511). The assay is described as follows: qHTS assay to identify aromatase inhibitors (AID 743083). Note: nearly all actives have a fitted effect of over 55% in size. To be noted: MCF-7 aro ERE, testosterone-driven ERE luciferase, 24 h; series mostly up to 70.3 µM. Background: Quantitative high-throughput screening tests each substance at several concentrations.
Chain of Aromatase (Homo sapiens) (P11511 whole entry, looked up): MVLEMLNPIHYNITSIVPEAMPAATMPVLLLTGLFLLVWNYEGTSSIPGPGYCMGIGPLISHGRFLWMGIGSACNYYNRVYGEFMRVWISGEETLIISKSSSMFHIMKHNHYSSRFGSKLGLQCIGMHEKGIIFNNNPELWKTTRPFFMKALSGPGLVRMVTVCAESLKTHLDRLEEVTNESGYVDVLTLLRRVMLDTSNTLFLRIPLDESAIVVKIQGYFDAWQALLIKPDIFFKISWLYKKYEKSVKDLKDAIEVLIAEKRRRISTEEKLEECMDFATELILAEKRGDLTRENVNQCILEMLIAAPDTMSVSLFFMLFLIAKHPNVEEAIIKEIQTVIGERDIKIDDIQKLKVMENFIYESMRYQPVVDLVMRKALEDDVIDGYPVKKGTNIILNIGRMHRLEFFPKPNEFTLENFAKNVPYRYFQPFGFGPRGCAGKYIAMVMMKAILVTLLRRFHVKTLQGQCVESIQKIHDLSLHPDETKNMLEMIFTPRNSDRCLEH
Turning to `Cc1cc(O)c2c(c1)O[C@@]1(C)CC[C@H]3C(C)(C)CCCC34CO[C@@H]2[C@H]41` (some centres undefined), the Potency was 26.6 µM (active).

With `CCN(CC)CCC(=O)N1c2ccccc2Sc2ccc(C(F)(F)F)cc21`, the Potency entry was “inactive”.

Regarding `C=C1CC[C@@H]2[C@](C)(CO)[C@H](O)CC[C@@]2(C)[C@@H]1C/C=C1/C(=O)OC[C@H]1O`, the Potency result is “inactive”.

Regarding `CCN(CC)CCC(=O)N1c2ccccc2Sc2ccc(Cl)cc21`, the Potency result is “inactive”.

For the compound `CC(=O)[C@]1(O)Cc2c(O)c3c(c(O)c2[C@@H](O[C@H]2C[C@H](N)[C@H](O)[C@H](C)O2)C1)C(=O)c1c(O)cccc1C3=O`, the Potency was 3.35 µM (active).

In the case of `CC(C)N=c1cc2n(-c3ccc(Cl)cc3)c3ccccc3nc-2cc1Nc1ccc(Cl)cc1`, the Potency entry was “inactive”.

Take `COc1ccc(C2NC(=S)N3C(c4ccc(OC)c(OC)c4)NC(=S)N23)cc1OC` (centres undefined): the Potency was 0.168 µM (active).

In the case of `CO[C@H]1C[C@H](O[C@H]2[C@H](C)O[C@@H](O[C@@H]3/C(C)=C/C[C@@H]4C[C@@H](C[C@]5(C=C[C@H](C)[C@@H](C6CCCCC6)O5)O4)OC(=O)[C@@H]4C=C(C)[C@@H](O)[C@H]5OC/C(=C\C=C\[C@@H]3C)[C@]54O)C[C@@H]2OC)O[C@@H](C)[C@@H]1O`, the Potency entry is “inactive”.

For `CN(C)CCCN1c2ccccc2C(C)(C)c2ccccc21`, the Potency entry was “inactive”.

Turning to `C=C1CC[C@H](O)CC1=C/C=C1\CCC[C@]2(C)[C@@H]([C@H](C)CC[C@@H](O)C(C)(C)O)CC[C@@H]12`, the Potency entry was “inactive”.

On to `CN(C)C(=O)CCSC(SCCC(=O)O)c1cccc(/C=C/c2ccc3ccc(Cl)cc3n2)c1` (centres undefined), for which the Potency result was “inactive”.

`CC1(S(=O)(=O)O)CC(=O)c2ccccc2C1=O` (centres undefined): the Potency is 26.6 µM (active).

With `OC[C@H]1OC([S-])[C@H](O)[C@@H](O)[C@@H]1O.[Au+]` (some centres undefined), the Potency entry is “inactive”.

Regarding `C=C1C(=C/C=C2\CCC[C@]3(C)[C@@H]([C@H](C)CCCC(C)(C)O)CC[C@@H]23)C[C@@H](O)C[C@@H]1O`, the Potency entry was “inactive”.

With `C#C[C@]1(O)CC[C@H]2[C@@H]3CCC4=C/C(=N/O)CC[C@@H]4[C@H]3CC[C@@]21CC`, the Potency was 23.7 µM (active).

For `CCN(CC)CCOc1ccc(-c2nc3cc(Cl)ccc3s2)cc1`, the Potency entry is “inactive”.

In the case of `COc1ccc(C[C@H](N)C(=O)N[C@H]2[C@@H](O)[C@H](n3cnc4c(N(C)C)ncnc43)O[C@@H]2CO)cc1`, the Potency is 11.9 µM (active).

Take `COc1cc(-c2ccc(-[n+]3nc(-c4ccccc4)nn3-c3ccc([N+](=O)[O-])cc3)c(OC)c2)ccc1-[n+]1nc(-c2ccccc2)nn1-c1ccc([N+](=O)[O-])cc1`: the Potency is 26.6 µM (active).

With `C=C1C(=O)O[C@H]2[C@H]1CC/C(C)=C\CC[C@@]1(C)O[C@@H]21`, the Potency is 21.1 µM (active).

Take `CC(C)(C)NC[C@H](O)COc1ccccc1C1CCCC1`: the Potency result is “inactive”.

`CC(=O)Oc1cc(C)c(OC(C)=O)c2ccccc12`: the Potency is 26.6 µM (active).

Consider `C=C1CC[C@H](O)CC1=C/C=C1\CCC[C@]2(C)[C@@H]([C@H](C)CCCC(C)(C)O)CC[C@@H]12`, for which the Potency entry was “inactive”.

In the case of `OCCN1CCN(CC/C=C2/c3ccccc3Sc3ccc(Cl)cc32)CC1`, the Potency result was “inactive”.

For the compound `CCCCCCOc1ccc(C(=N)N(CCCC)CCCC)c2ccccc12`, the Potency is 13.3 µM (active).

Take `Clc1cc(Cl)c(OCC#CI)cc1Cl`: the Potency was 16.8 µM (active).

Turning to `CCN(CC)c1ccc(C(=C2C=CC(=[N+](CC)CC)C=C2)c2ccccc2)cc1`, the Potency was 3.35 µM (active).

In the case of `CCCCC(=O)OCC(=O)[C@]1(O)Cc2c(O)c3c(c(O)c2[C@@H](O[C@H]2C[C@H](NC(=O)C(F)(F)F)[C@H](O)[C@H](C)O2)C1)C(=O)c1c(OC)cccc1C3=O`, the Potency entry was “inactive”.

Regarding `CSc1nc2cc(Oc3cccc(Cl)c3Cl)c(Cl)cc2[nH]1`, the Potency is 23.7 µM (active).

`S=C1SCN(Cc2ccccc2)CN1Cc1ccccc1`: the Potency result is “inactive”.
